Data published in PubChem BioAssay AID1159580 (chemical genetic matrix, 2015).
Hit rate of the full screen: of about 5,500 compounds, about 2,000 (36%) were called active. About 18% were inconclusive and are not listed. Cut-off read from the data, not from the text of the source: active = normalized growth mostly below about 0.91 (no sharp cut-off); inconclusive = no clear call, values can overlap the other calls; inactive = mostly above about 0.92. The list shows a part of the results.

Experiment: chemical genetic growth profiling, strain panel (AID 1159580);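 note: tested at 20 µM; growth read once vehicle control cultures reached saturation at 30 °C; 1 = growth at the plate median or of vehicle wells; lower values mean less growth of the strain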
Settings: growth OD
[1] = S. cerevisiae deletion strains, locus YAL013W, strain DEP1, stronger effect = lower value
[2] = S. cerevisiae deletion strains, locus YBR021W, strain FUR4, stronger effect = lower value
[3] = S. cerevisiae deletion strains, locus YBR229C, strain ROT2, stronger effect = lower value
[4] = S. cerevisiae deletion strains, locus YCL029C, strain bik1, stronger effect = lower value
[5] = S. cerevisiae deletion strains, locus YDL035C, strain GPR1, stronger effect = lower value
[6] = S. cerevisiae deletion strains, locus YDL074C, strain BRE1, stronger effect = lower value
[7] = S. cerevisiae deletion strains, locus YDL101C, strain DUN1, stronger effect = lower value
[8] = S. cerevisiae deletion strains, locus YDL134C, strain PPH21, stronger effect = lower value
[9] = S. cerevisiae deletion strains, locus YDL185W, strain tfp1, stronger effect = lower value
[10] = S. cerevisiae deletion strains, locus YDL192W, strain arf1, stronger effect = lower value
[11] = S. cerevisiae deletion strains, locus YDR101C, strain arx1, stronger effect = lower value
[12] = S. cerevisiae deletion strains, locus YDR162C, strain NBP2, stronger effect = lower value
[13] = S. cerevisiae deletion strains, locus YDR318W, strain mcm21, stronger effect = lower value
[14] = S. cerevisiae deletion strains, locus YDR388W, stronger effect = lower value
[15] = S. cerevisiae deletion strains, locus YDR502C, strain sam2, stronger effect = lower value
[16] = S. cerevisiae deletion strains, locus YEL061C, strain CIN8, stronger effect = lower value
[17] = S. cerevisiae deletion strains, locus YER110C, stronger effect = lower value
[18] = S. cerevisiae deletion strains, locus YER155C, strain BEM2, stronger effect = lower value
[19] = S. cerevisiae deletion strains, locus YER167W, strain BCK2, stronger effect = lower value
[20] = S. cerevisiae deletion strains, locus YGL078C, strain dbp3, stronger effect = lower value
[21] = S. cerevisiae deletion strains, locus YGL086W, strain mad1, stronger effect = lower value
[22] = S. cerevisiae deletion strains, locus YGL248W, strain PDE1, stronger effect = lower value
[23] = S. cerevisiae deletion strains, locus YGR135W, strain pre9, stronger effect = lower value
[24] = S. cerevisiae deletion strains, locus YGR229C, strain SMI1, stronger effect = lower value
[25] = S. cerevisiae deletion strains, locus YGR252W, strain gcn5, stronger effect = lower value
[26] = S. cerevisiae deletion strains, locus YHR030C, strain SLT2, stronger effect = lower value
[27] = S. cerevisiae deletion strains, locus YHR079C, strain IRE1 (second series), stronger effect = lower value
[28] = S. cerevisiae deletion strains, locus YHR094C, strain hxt1, stronger effect = lower value
[29] = S. cerevisiae deletion strains, locus YHR129C, strain ARP1, stronger effect = lower value
[30] = S. cerevisiae deletion strains, locus YHR200W, strain rpn10, stronger effect = lower value
[31] = S. cerevisiae deletion strains, locus YIL066C, strain RNR3, stronger effect = lower value
[32] = S. cerevisiae deletion strains, locus YIL073C, strain SPO22, stronger effect = lower value
[33] = S. cerevisiae deletion strains, locus YIL125W, strain kgd1, stronger effect = lower value
[34] = S. cerevisiae deletion strains, locus YIR030C, strain dcg1, stronger effect = lower value
[35] = S. cerevisiae deletion strains, locus YJL095W, strain BCK1, stronger effect = lower value
[36] = S. cerevisiae deletion strains, locus YJL134W, strain LCB3, stronger effect = lower value
[37] = S. cerevisiae deletion strains, locus YJL168C, strain set2, stronger effect = lower value
[38] = S. cerevisiae deletion strains, locus YJL187C, strain SWE1 (second series), stronger effect = lower value
[39] = S. cerevisiae deletion strains, locus YKL009W, strain mrt4, stronger effect = lower value
[40] = S. cerevisiae deletion strains, locus YKL068W, stronger effect = lower value
[41] = S. cerevisiae deletion strains, locus YKL085W, strain MDH1 (second series), stronger effect = lower value
[42] = S. cerevisiae deletion strains, locus YKL085W, strain MDH1, stronger effect = lower value
[43] = S. cerevisiae deletion strains, locus YKR001C, strain vps1, stronger effect = lower value
[44] = S. cerevisiae deletion strains, locus YLR039C, strain RIC1, stronger effect = lower value
[45] = S. cerevisiae deletion strains, locus YLR058C, strain SHM2, stronger effect = lower value
[46] = S. cerevisiae deletion strains, locus YLR102C, strain apc9, stronger effect = lower value
[47] = S. cerevisiae deletion strains, locus YLR268W, strain sec22, stronger effect = lower value
[48] = S. cerevisiae deletion strains, locus YLR371W, strain rom2, stronger effect = lower value
[49] = S. cerevisiae deletion strains, locus YLR418C, strain cdc73, stronger effect = lower value
[50] = S. cerevisiae deletion strains, locus YML016C, strain PPZ1, stronger effect = lower value
[51] = S. cerevisiae deletion strains, locus YML032C, strain rad52, stronger effect = lower value
[52] = S. cerevisiae deletion strains, locus YML124C, strain tub3, stronger effect = lower value
[53] = S. cerevisiae deletion strains, locus YMR078C, strain ctf18, stronger effect = lower value
[54] = S. cerevisiae deletion strains, locus YMR223W, strain ubp8, stronger effect = lower value
[55] = S. cerevisiae deletion strains, locus YMR307W, strain GAS1, stronger effect = lower value
[56] = S. cerevisiae deletion strains, locus YNL067W, strain RPL9B, stronger effect = lower value
[57] = S. cerevisiae deletion strains, locus YNL233W, strain BNI4, stronger effect = lower value
[58] = S. cerevisiae deletion strains, locus YNL250W, strain rad50, stronger effect = lower value
[59] = S. cerevisiae deletion strains, locus YNL271C, strain bni1, stronger effect = lower value
[60] = S. cerevisiae deletion strains, locus YNL298W, strain CLA4, stronger effect = lower value
[61] = S. cerevisiae deletion strains, locus YNL307C, strain MCK1, stronger effect = lower value
[62] = S. cerevisiae deletion strains, locus YNR052C, strain pop2, stronger effect = lower value
[63] = S. cerevisiae deletion strains, locus YOL012C, strain htz1
[64] = S. cerevisiae deletion strains, locus YOL147C, strain pex11, stronger effect = lower value
[65] = S. cerevisiae deletion strains, locus YOR061W, strain CKA2, stronger effect = lower value
[66] = S. cerevisiae deletion strains, locus YOR069W, strain VPS5, stronger effect = lower value
[67] = S. cerevisiae deletion strains, locus YOR136W, strain idh2, stronger effect = lower value
[68] = S. cerevisiae deletion strains, locus YOR144C, strain elg1, stronger effect = lower value
[69] = S. cerevisiae deletion strains, locus YOR184W, strain ser1, stronger effect = lower value
[70] = S. cerevisiae deletion strains, locus YOR316C, strain cot1, stronger effect = lower value
[71] = S. cerevisiae deletion strains, locus YPL241C, strain CIN2, stronger effect = lower value
[72] = S. cerevisiae deletion strains, locus YPR119W, strain clb2, stronger effect = lower value
[73] = S. cerevisiae deletion strains, locus YPR141C, strain kar3, stronger effect = lower value
[74] = S. cerevisiae deletion strains, locus YPR163C, strain tif3, stronger effect = lower value
[75] = S. cerevisiae deletion strains, locus YPR167C, strain met16, stronger effect = lower value
[76] = S. cerevisiae deletion strains, strain wtn01, stronger effect = lower value

Measured: normalized growth

NC1CCN(O)C1=O (centres undefined)
inactive: [1] 1.02 | S. cerevisiae deletion strains, locus YAL040C, strain CLN3, stronger effect = lower value 1.02 | S. cerevisiae deletion strains, locus YCL061C, strain MRC1 (second series), stronger effect = lower value 1.02 | S. cerevisiae deletion strains, locus YDR363W, strain ESC2, stronger effect = lower value 0.986 | S. cerevisiae deletion strains, locus YER002W, strain NOP16, stronger effect = lower value 1.01 | S. cerevisiae deletion strains, locus YGR078C, strain PAC10, stronger effect = lower value 1.02 | S. cerevisiae deletion strains, locus YNL175C, strain NOP13, stronger effect = lower value 1.01 | S. cerevisiae deletion strains, locus YNL197C, strain WHI3, stronger effect = lower value 0.997 | S. cerevisiae deletion strains, locus YNL224C, strain SQS1, stronger effect = lower value 1.02 | S. cerevisiae deletion strains, locus YOR083W, strain WHI5 (second series), stronger effect = lower value 0.985

C=C1C([C@]2(C)C(CC(=O)OC)[C@@](C)(COC(C)=O)OC(=O)C[C@@H]2OC(C)=O)[C@@H](OC=O)[C@H](OC(=O)C(OC(C)=O)C(C)CC)[C@@]2(C)[C@H](c3ccoc3)CC(=O)C12O (some centres undefined)
inactive: [1] 1.03 | [2] 1.03 | [3] 1.01 | [4] 1.03 | [5] 1.01 | [6] 1.04 | [7] 1.03 | [8] 1.03 | [9] 1.03 | [10] 1.03 | [11] 1.01 | S. cerevisiae deletion strains, locus YDR150W, strain NUM1, stronger effect = lower value 1.03 | [12] 1.02 | [13] 1.03 | [14] 1.03 | [15] 1.04 | [16] 1.02 | [17] 1.03 | [18] 1.02 | [19] 1.01 | [20] 1.04 | [21] 1.04 | [22] 1.02 | [23] 1.03 | [24] 1.08 | [25] 1.03 | [26] 1.02 | [27] 1.03 | [28] 1.04 | [29] 1.02 | [30] 1.03 | [31] 1 | [32] 1.06 | [33] 1.02 | [34] 1.03 | [35] 1.04 | [36] 1.02 | [37] 1.03 | [38] 1.03 | [39] 0.952 | [40] 1.03 | S. cerevisiae deletion strains, locus YKL190W, strain CNB1, stronger effect = lower value 1.01 | [43] 1.03 | [44] 1.09 | [45] 1.01 | [46] 1.03 | [47] 1.02 | S. cerevisiae deletion strains, locus YLR330W, strain CHS5, stronger effect = lower value 1.02 | [48] 1.03 | [49] 1.07 | [50] 1.01 | [51] 1.03 | [52] 1.03 | [53] 1.03 | [54] 1.03 | [55] 1.04 | [56] 1.03 | [57] 1.03 | [58] 1.01 | [59] 1.03 | [60] 1.02 | [61] 1.02 | [62] 1.04 | [63] 1.2 | [64] 1.03 | [65] 1.02 | [66] 1.02 | [67] 1.03 | [68] 1.04 | [69] 1.02 | [70] 1.03 | [71] 1.02 | [72] 1.02 | [73] 1.02 | [74] 1.04 | [75] 1.03 | [76] 1.01 | S. cerevisiae strains, strain wild type, stronger effect = lower value 1.03
active: [41] 1.16 [resistant] | [42] 1.16 [resistant]

C=C1C([C@]2(C)C(CC(=O)OC)[C@@](C)(COC(C)=O)OC(=O)C[C@@H]2OC(C)=O)[C@@H](OC=O)[C@H](OC(=O)C(O)C(C)CC)[C@@]2(C)[C@H](c3ccoc3)CC(=O)C12O (some centres undefined)
inactive: [2] 0.996 | [3] 1 | [4] 1.02 | [5] 1.01 | [6] 1.02 | [7] 1.02 | [8] 1.01 | [9] 1.01 | [10] 1.01 | [11] 1 | [12] 1.02 | [13] 1.01 | [14] 0.998 | [15] 1.01 | [16] 1 | [17] 1.01 | [18] 1.01 | [19] 1 | [20] 1.02 | [21] 1 | [22] 1.01 | [23] 1.04 | [24] 1.06 | [25] 1.03 | [26] 1.01 | [27] 1.02 | [28] 1.01 | [29] 1.01 | [30] 0.995 | [31] 1.01 | [32] 1.09 | [33] 1 | [34] 1.01 | [35] 1.04 | [36] 1.01 | [37] 1.01 | [38] 1.02 | [39] 0.994 | [40] 1.01 | [41] 0.999 | [42] 0.999 | [43] 1.02 | [44] 1.09 | [45] 1.01 | [46] 1.01 | [47] 1 | S. cerevisiae deletion strains, locus YLR342W, strain FKS1 (second series), stronger effect = lower value 1.01 | [48] 1.01 | [49] 1.03 | [50] 1 | [51] 0.991 | [52] 1.01 | [53] 1.02 | [54] 1.01 | [55] 1.1 | [56] 1.02 | S. cerevisiae deletion strains, locus YNL153C, strain GIM3, stronger effect = lower value 1.01 | [57] 1.03 | [58] 1.01 | [59] 1.01 | [60] 1.03 | [61] 1.01 | S. cerevisiae deletion strains, locus YNL322C, strain KRE1, stronger effect = lower value 1.01 | [62] 1.01 | S. cerevisiae deletion strains, locus YOL006C, strain TOP1, stronger effect = lower value 1.04 | [63] 0.797 | [64] 1.01 | [65] 1 | [66] 1.01 | [67] 1 | [68] 1 | [69] 1.01 | [70] 1.01 | [71] 1.01 | [72] 1.01 | [73] 1.02 | [74] 1.01 | [75] 1.01 | [76] 0.997
